Experiments:
Type in all cases: functional
[1] = system: Plasmodium falciparum; experiment: GSK_TCMDC: Inhibition of Plasmodium falciparum 3D7 in whole red blood cells, using parasite LDH activity as an index of growth. Test compounds present at 2uM
[2] = system: Plasmodium falciparum; experiment: GSK_TCMDC: Inhibition of Plasmodium falciparum Dd2 in whole red blood cells, using parasite LDH activity as an index of growth. Test compounds present at 2uM
[3] = system: HepG2; experiment: GSK_TCMDC: Percent inhibition of human HepG2 cell line. Test compounds present at 10uM.

Compound	Inhibition [1]	Inhibition [2]	Inhibition [3]
CCNc1cc(C(=O)N[C@@H](Cc2ccccc2)[C@H](O)CNCCc2cccc(C(F)(F)F)c2)cc(N2CCCC2=O)c1.O=CO	96%	93%	7%
O=C(O)C(F)(F)F.OCC1CCCCN1Cc1cccc(-c2cccc(-c3nc4ccccc4[nH]3)c2)c1 (stereo not drawn)	95%	4%	24%
Cc1cc(N[C@@H](CC(C)C)C(=O)NCCc2ccccc2)nc(NCCc2cccs2)n1.O=C(O)C(F)(F)F	89%	16%	0%
Cc1ccccc1NC(=O)NC1CCN(CCCCCNC(=O)/C=C/c2ccc(Cl)c(Cl)c2)CC1	100%	20%	13%
Cn1cncc1CCN(Cc1ccc(-c2ccc(C(F)(F)F)cc2)cc1)C(=O)Cn1c(SCc2cccc(F)c2F)cc(=O)c2ccccc21	99%	90%	24%
COc1ccc2nccc([C@@H](O)CN3CCC(NCCOc4cccc(F)c4F)CC3)c2c1.O=C(O)C(=O)O	100%	85%	9%
CCCCCCCN1CCC(NC(=O)Nc2ccnc3ccc(OC)cc23)C(C(=O)OCC)C1.O=C(O)C(=O)O (stereo not drawn)	100%	73%	11%
CC(C)[C@H](NC(=O)c1ccc(O)c(-c2cccc(C(F)(F)F)c2)c1)C(=O)NCCN1CCCCC1	99%	29%	3%
CCCCNC(=O)C(C)NC(=O)c1ccc(O)c(-c2ccc(Cl)c(Cl)c2)c1 (stereo not drawn)	98%	8%	0%
CC[C@H](C)CNC(=O)c1cncc(-c2ccc(CNCCCc3ccccc3)cc2)c1.O=C(O)C(F)(F)F	100%	99%	19%
CN1CCc2cc(NS(=O)(=O)c3ccc(-c4ccc(Cl)cc4)cc3)c(OCCCN3CCCCC3)cc2CC1.Cl	100%	100%	91%
CCCC(=O)Nc1ccc(OCCCN(Cc2cccc(C(F)(F)F)c2)c2ccc(C#N)c(C(F)(F)F)c2)cc1	90%	89%	0%
CCOC(=O)c1cc2c(CCN3C(=O)c4ccccc4C3=O)cn(C)c2cc1-c1ccncc1	100%	90%	99%
Br.O=C(CNc1ccncc1)c1c[nH]c2ccccc12	90%	62%	31%
COc1ccc(C2CC(=O)C3=C(C2)NC(C)=C(C(=O)OC2CCCC2)C3c2cccc(O)c2)cc1 (stereo not drawn)	88%	83%	0%
O=C(NC1CCCc2ccccc21)C1CCCN(C(=O)c2ccc(O)c(-c3ccc(Cl)c(Cl)c3)c2)C1 (stereo not drawn)	88%	54%	0%
Cl.O=C(/C=C/c1ccc(Cl)cc1)Nc1ccc2nc(CN3CCCC3)ccc2c1	85%	30%	47%
CCc1ccccc1-c1csc(C(=O)NCC2CCN(Cc3ccc(C(C)(C)C)cc3)C2)c1.O=C(O)C(F)(F)F (stereo not drawn)	90%	15%	25%
O=C(Nc1ccc(C(F)(F)F)cc1)NC1CCN(c2ccnc3cc(Cl)ccc23)CC1.O=C(O)C(F)(F)F	100%	74%	22%
CN(C(=O)/C=C/c1cc(C(F)(F)F)ccc1F)C1CCN(CCCCCNC(=O)/C=C/c2ccc(Cl)c(Cl)c2)C1 (stereo not drawn)	93%	1%	16%
O=C(Nc1cccc(C(F)(F)F)c1)c1cc([N+](=O)[O-])cc2cn[nH]c12	100%	69%	60%

Compound	Inhibition [1]	Inhibition [2]	Inhibition [3]
N#Cc1cccc(C(=O)Nc2cccc(-c3cccc(CN4CCNCC4)c3)c2)c1.O=C(O)C(F)(F)F	89%	10%	37%
O=C(Nc1ccc(Br)c(Cl)c1)c1cc([N+](=O)[O-])cc2cn[nH]c12	99%	63%	49%
N#Cc1ccc(N(CCOC(=O)c2ccccc2)Cc2ccccc2C(F)(F)F)cc1C(F)(F)F	92%	67%	6%
Cc1cccc2nc(-c3ccc(-c4cccc(NC(=O)NCc5ccccc5)c4)cc3)[nH]c12	95%	0%	25%
CC(C)Nc1cc(C(=O)N[C@@H](Cc2ccccc2)[C@H](O)CNC(C)(C)c2cccc(C(F)(F)F)c2)cc(N2CCCCS2(=O)=O)c1.O=CO	98%	98%	9%
CCc1ccc(O)c(-c2cc(C(=O)Nc3cccnc3)[nH]n2)c1	98%	99%	0%
CCOc1ccc(C(=O)Nc2nonc2-c2ccc(OC)c(OC)c2)cc1	95%	42%	7%
Cc1cccc(CNc2nc(C)cc(NCCC(=O)Nc3ccccc3)n2)c1.O=C(O)C(F)(F)F	100%	54%	15%
Cc1cccc2nc(-c3ccc(-c4cccc(NC(=O)Nc5ccc(F)c(F)c5F)c4)cc3)[nH]c12	100%	89%	40%
CCc1c[nH]c2c(N3CCCCS3(=O)=O)cc(C(=O)N[C@@H](Cc3ccccc3)[C@H](O)CNCc3cccc(OC)c3)cc12.O=CO	86%	91%	0%
CCn1c(-c2nonc2N)nc2c(-c3cccc(NC(=O)Nc4ccc(Cl)cc4)c3)ncc(OCCCN)c21.O=C(O)C(F)(F)F	96%	72%	26%
Cc1cc(N)nc2ccc(-c3cccc(CN)c3)cc12	100%	59%	2%
CCN(CC)CCOc1ccc(Nc2ncc3cc(-c4c(Cl)cccc4Cl)c(=O)n(C)c3n2)cc1 [PD-0166285]	90%	91%	72%
CCCC(=O)NC(c1ccc(C)cc1)c1ccc2cccnc2c1O (stereo not drawn)	88%	45%	52%
Cc1cc(N[C@@H](Cc2ccccc2)C(=O)NCc2cccs2)nc(NCCc2ccccn2)n1.O=C(O)C(F)(F)F	93%	49%	0%
COCCNCc1nc(-c2ccc3c(Nc4ccc(F)c(O)c4)ccnc3c2)cs1	100%	99%	0%
O=C(O)c1cc(OCC(O)COc2ccc(O)c(C(=O)O)c2)ccc1O	99%	6%	9%
COc1ccc(Nc2cc(C)c3cc(NC(=O)c4ccncc4)ccc3n2)cc1	98%	26%	0%
COc1ccc2nccc([C@@H](O)CN3CCC(NCc4nc5c(cc4F)SCC(=O)N5)C(F)C3)c2c1.Cl (stereo partly drawn)	95%	49%	9%
CCCc1cc(N2CCC(c3ccccc3)(N3CCCCC3)CC2)nc(Nc2ccc(OC)cc2)n1	81%	28%	13%
COc1ccc(NC(=O)N2CCCN(CCCCCNC(=O)/C=C/c3ccc(C(F)(F)F)cc3)CC2)cc1Cl	93%	0%	21%

Compound	Inhibition [1]	Inhibition [2]	Inhibition [3]
Cc1cc(N[C@@H](CC(C)C)C(=O)NCCc2ccccc2)nc(NCC2CCCCC2)n1.O=C(O)C(F)(F)F	97%	65%	19%
CCCC(C)Nc1nc(C)cc(N[C@@H](Cc2ccccc2)C(=O)Nc2ccc(OC)cc2)n1.O=C(O)C(F)(F)F (stereo partly drawn)	100%	72%	24%
Cc1c(CCc2cccc(F)c2F)[nH]c2ccccc2c1=O	91%	90%	41%
COc1ccc(Nc2nc(NCc3cccnc3)cc(-c3ccc(OC)cc3)n2)cc1	89%	16%	0%
Cc1cc(Nc2ccc(OCc3ccccc3Cl)cc2)c2cc(Cl)ccc2n1.Cl	100%	58%	33%
CS(=O)(=O)c1ccc(-c2cncc(Cl)n2)cc1	100%	95%	8%
C=CCOC(=O)N1CCC(CNCc2ccc(-c3cccc(-c4nc5ccccc5[nH]4)c3)cc2)C1.O=C(O)C(F)(F)F (stereo not drawn)	100%	50%	39%
CCNc1cc(C(=O)N[C@@H](Cc2cccc(Cl)c2)[C@H](O)CNC(C)CCCC(C)C)cc(N2CCCCS2(=O)=O)c1.Cl (stereo partly drawn)	98%	78%	7%
COc1cc(Nc2nccc(N3CCC(NC(=O)C(C)c4ccc(Cl)cc4)C3)n2)cc(OC)c1OC (stereo not drawn)	97%	90%	2%
COc1ccccc1-n1c(SCC(=O)Nc2ccccc2F)nc2cccnc21	96%	88%	0%
Nc1cccc(CNCc2cccc(-c3ccc(-c4nc5cc(C(F)(F)F)ccc5[nH]4)cc3)c2)c1.O=C(O)C(F)(F)F	100%	98%	6%
Cn1cnc(CCNC(=O)c2ccc(-c3cccc(-c4nc5cc(F)ccc5[nH]4)c3)cc2)c1	100%	24%	23%
Cc1nccn1Cc1cc(C(C)(C)C)c(O)c(C(C)(C)C)c1	99%	0%	8%
Cc1cc(Nc2ccncc2)n2nc(C)c(-c3ccc(Cl)cc3)c2n1	100%	99%	0%
CCCN(CCC)CCCN(CCCN(CCC)CCC)c1cc(C)nc(Nc2ccc3cc(Br)ccc3c2)n1.Cl	98%	99%	99%
Cc1cc(N2CCCN(CC3CCCCC3)CC2)nc(Nc2ccc(Br)cc2)n1	95%	54%	24%
C#CCCC(=O)Nc1cccc(-c2cccc(-c3nc4cccc(C)c4[nH]3)c2)c1	97%	29%	30%
COc1cc(Cc2cnc(N)nc2N)ccc1OCC(=O)Nc1ccc(C)cc1	95%	18%	10%
CCC(C)NCc1c(O)ccc2c(CNC(C)CC)c(O)ccc12.Cl (stereo not drawn)	100%	31%	14%

Reference: ChEMBL document CHEMBL1157539, “Thousands of chemical starting points for antimalarial lead identification” (Nature, 2010)
